From PubChem BioAssay AID504834 (National Center for Advancing Translational Sciences (NCATS), 2011)
Out of some 320,000 compounds screened, about 22,000 (6.9%) were called active. Roughly 27% stayed inconclusive and do not appear here. The list comes from a sample in which actives are over-represented; it also holds similar structures and randomly drawn compounds. Unmarked numbers belong to inactive results. The call rests on the fitted dose curve; in most records, active means well fitted inhibition curve with a large enough effect; inconclusive means small, poorly fitted or top-dose-only effect, or another doubt; inactive means no such curve, though single readings can be large or run the other way.

experiment: Primary qHTS for delayed death inhibitors of the malarial parasite plastid, 96 hour incubation; details: P. falciparum luciferase reporter growth; series mostly up to 28.7 µM; activity change, negative = inhibition: at the top concentration
Summary of the method: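 Compounds incubated with erythrocytes infected by luciferase-expressing P. falciparum (2% hematocrit, 0.05% parasitemia final) for 96 hours, 37 C in 5% CO2. Growth inhibition scored as decreased luciferase luminescence.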
On the % scale 0 is the no-effect control and ±100 the full control effect; potency means the concentration at half of the fitted maximal effect.

SMILES | Potency | activity change, negative = inhibition
COc1ccc(C(=O)NC2CCN(C(=S)NCCc3ccccc3)CC2)cc1 | – | 29%
Cc1cc(C(=O)COC(=O)c2cccs2)c(C)n1-c1c(C)n(C)n(-c2ccccc2)c1=O | – | 17.1%
N/C(=N\OC(=O)N1c2ccccc2Sc2ccccc21)c1ccc(Br)cc1 | 10.4 µM (active) | –
COc1ccc(NC(=O)N2CCCC(C(=O)Nc3ccccc3OC)C2)cc1 (stereo unspecified) | – | -1.69%
COc1ccc(C2=NS(=O)(=O)N(C)C(C(=O)NC(C)c3ccccc3)=C2)cc1 (stereo unspecified) | – | 24.1%
O=C(CSc1nc(-c2ccccc2)cs1)Nc1cccc([N+](=O)[O-])c1 | 10.4 µM (active) | –
Cc1ncoc1C(=O)NCCC(c1ccccc1)c1ccccc1 | – | 12.9%
O=c1cc(N2CCCCC2)c(-c2ccccc2)nn1Cc1cccc(F)c1 | 11.7 µM (active) | –
Fc1cc(F)c2nc(N3CCOCC3)sc2c1 | 3.7 µM (active) | –
O=C(NCc1ccncc1)c1cccc(NS(=O)(=O)c2ccc(F)c(F)c2)c1 | – | -14.9%
COc1ccccc1CNC(=O)COC(=O)CNS(=O)(=O)c1ccc(NC(C)=O)cc1 | – | -14.5%
OCCN1CCN(c2nnc(-c3ccccc3)c3ccccc23)CC1 | – | -3.39%
CC(=O)OCCOCn1cnn2c(=O)c(Br)c(C)nc12 | – | 38.7%
Cc1c2cnn(CC(=O)NCCCN3CC(C)CC(C)C3)c(=O)c2c(C)n1Cc1ccc(Cl)cc1 (stereo unspecified) | – | 3.52%
O=C(CSc1ncccn1)N1CCCC1 | – | 0.0556%
Cc1cc(C)c(S(=O)(=O)c2ccc(F)cc2C)c(=O)[nH]1 | – | -2.87%
O=C(Nc1ccc(NC(=O)c2ccc3c(c2)OCO3)cc1)c1cccc(Cl)c1 | – | -12.7%
CCCCN(CCCC)CCNC(=O)CN1C(=O)COc2ccc(S(=O)(=O)N3CCOCC3)cc21 | – | -0.253%
CC(C(=O)NCCc1ccc(S(N)(=O)=O)cc1)N1C(=O)CC(C)(C)Sc2ccccc21 (stereo unspecified) | – | 8.48%
O=C(Nc1cccn(Cc2ccccc2Cl)c1=O)NC1CCCCC1 | – | 9.52%
CC(C)NC(=O)CCCn1c(=S)[nH]c2cc3c(cc2c1=O)OCO3 | – | 4.1%
O=S(=O)(Cc1nnnn1-c1ccccc1)c1ccccc1 | – | -15.4%
CN1CCN(S(=O)(=O)c2cccc(C(=O)Nc3cccc(S(N)(=O)=O)c3)c2)CC1 | – | 27.2%
COc1ccccc1N(CC(=O)NC1CCCC1)C(=O)C1(C)CC(=O)N=C2C=CC(C)=CN21 (stereo unspecified) | – | 10.9%
COC(=O)CNC(=O)c1ccccc1F | – | 9.78%
COc1ccccc1N1CCN(C(=O)C2Cc3ccccc3CN2C(=O)c2ccco2)CC1 (stereo unspecified) | – | -15.4%

SMILES | Potency | activity change, negative = inhibition
Oc1ccc(/C=N/Nc2nc(-c3ccccc3F)nc3ccccc23)c(O)c1 | 11.7 µM (active) | –
O=C(CCCCO)c1ccc(O)c(Cl)c1 | – | 104%
O=C1C2C3C=CC(C4CC34)C2C(=O)N1/N=C/c1ccc(-c2ccccc2[N+](=O)[O-])o1 (stereo unspecified) | 13.1 µM (active) | –
Cc1ccc(NS(=O)(=O)c2ccc3c(c2)n(C)c(=O)c(=O)n3C)c(C)c1 | – | 23%
O=C(c1cc(COc2ccc(F)c(F)c2)on1)N1CCOCC1 | – | -9.89%
COc1ccc(OCc2cc(C(=O)N3CCCC3)no2)c2ccccc12 | – | -11.2%
O=S(=O)(Cc1noc(-c2ccc(OC(F)(F)F)cc2)n1)c1ccc(F)cc1 | – | -0.67%
CCC(=C/c1sc2ccc3ccccc3c2[n+]1C)/C=C1\Sc2ccc3ccccc3c2N1C | 9.28 µM (active) | –
Cc1ccccc1C1CC(c2cccs2)=NN1S(C)(=O)=O (stereo unspecified) | – | -23.6%
O=C1COc2ccc(NC(=O)N3CCN(c4ccc(F)cc4)CC3)cc2N1 | – | 0%
COc1ccccc1C(=O)NCCC(=O)NC1=NCCS1 | – | -7.83%
COc1cccc(-c2ccc3c(c2)S(=O)(=O)c2cccc(C(=O)O)c2C3=O)c1OC | – | 8.29%
CCc1nccn1S(=O)(=O)c1cccc([N+](=O)[O-])c1 | – | 1.85%
Cc1c(NC(=O)Nc2cccc([N+](=O)[O-])c2)c(=O)n(-c2ccccc2)n1C | 3.7 µM (active) | –
COc1cccc(NC(=O)N2CCC(NC(=O)C(Cc3cccc(C)c3)NC(C)=O)CC2)c1 (stereo unspecified) | – | -1.88%
NS(=O)(=O)c1ccc(CNC(=O)c2cnccn2)cc1 | – | 3.67%
CCC1CCCCN1C(=O)CSc1nc2c(c(=O)n(C)c(=O)n2C)n1C (stereo unspecified) | – | 30.9%
Cc1cc(F)ccc1N1CCC(N2CCN(C)C(CCO)C2)CC1 (stereo unspecified) | – | 0%
O=C(Nc1ccc(-c2csc(Nc3cccc(C(F)(F)F)c3)n2)cc1)c1cccc(C(F)(F)F)c1 | 8.28 µM (active) | –
CN(CCC(=O)Nc1cc(S(=O)(=O)N(C)C)ccc1Cl)CC(=O)Nc1ccc(F)cc1 | – | -14.6%
COc1ccc(N2CCN(C3CCCCC3NS(=O)(=O)c3ccccc3)CC2)cc1 (stereo unspecified) | – | 19.5%
COc1ccccc1CNS(=O)(=O)c1ccc(C)cc1 | – | 8.44%
Cc1cc(C)c(S(=O)(=O)Nc2c(C)n(C)n(-c3ccccc3)c2=O)cc1[N+](=O)[O-] | – | -2.69%
CC(=O)N1c2ccc(S(=O)(=O)N3CCC(C(=O)NC4CCCCC4C)CC3)cc2CC1C (stereo unspecified) | – | -7.95%
CC(=O)C1=C(O)C(=O)N(c2ccc(Br)cc2)C1c1ccc([N+](=O)[O-])cc1 (stereo unspecified) | – | -0.955%
